The list is not random: actives were taken first. Their share in the collection is about 2.3%.
C diff HTS: C. difficile growth inhibitors, primary screen, HTS; 0.25% of 86,000 active; growth activity, negative = inhibition, % at 16 µg/mL (by protocol); Clostridium difficile clinical isolate growth, OD600, 24 h; hits give low values;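 active = mean growth activity at or below -80% and every replicate also at or below -80%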
Pf Dd2 inh: P. falciparum Dd2 growth inhibitors, primary screen, SYBR Green fluorescence, single dose replicates; 72 h; hits give low values; activity change, % at 10 µM; 2.3% of 94,000 active; in the data active = activity change below about -80%
Hits are given with their value; - = inactive; . = not tested or not shown; ! = not active in a repeat.

SMILES	C diff HTS	Pf Dd2 inh
O=C(Nc1ccc(F)cc1)N1C[C@@H]2[C@H](c3ccccc31)[C@H](CO)N2C(=O)Cc1cccnc1	-	-
C[C@@H]1CCCCO[C@H](CN(C)Cc2ccc(Cl)c(Cl)c2)[C@H](C)CN([C@@H](C)CO)C(=O)c2cc(NC(=O)Nc3ccccc3)ccc2O1	-	-85
C[C@@H]1CN([C@@H](C)CO)C(=O)Cc2cc(NS(C)(=O)=O)ccc2O[C@H]1CN(C)Cc1ccc(C(=O)Nc2ccccc2N)cc1	-	-
C[C@@H]1CN([C@H](C)CO)C(=O)c2cc(NS(C)(=O)=O)ccc2O[C@@H]1CN(C)S(=O)(=O)c1ccc(F)cc1	-	-
C[C@@H]1CN([C@@H](C)CO)C(=O)c2cc(NC(=O)Nc3ccc(F)cc3)ccc2O[C@@H](C)CCCCO[C@H]1CN(C)Cc1ccc(Cl)c(Cl)c1	.	-
C[C@H]1CCCCO[C@H](CN(C)Cc2ccc(C(F)(F)F)cc2)[C@@H](C)CN([C@@H](C)CO)C(=O)c2cc(NC(=O)Nc3cccc4ccccc34)ccc2O1	-	-
CO[C@H]1CN(C)C(=O)c2cc(NC(=O)C3CC3)ccc2OC[C@H](C)N(Cc2cc(F)ccc2F)C[C@H]1C	.	-87.5
C[C@@H]1CCCCO[C@H](CN(C)C(=O)Nc2ccc(C(F)(F)F)cc2)[C@@H](C)CN([C@@H](C)CO)C(=O)c2cc(NC(=O)c3ccccc3)ccc2O1	-	-83
CCCC#Cc1ccc2c(c1)O[C@H](CN(C)C(=O)c1ccccn1)[C@H](C)CN([C@@H](C)CO)S2(=O)=O	-	-
COCC(=O)N1[C@H](CO)[C@@H](c2ccccc2-c2ccccc2)[C@@H]1C#N	-	-
N#Cc1ccc(-c2ccc(C3[C@@H]4CN(C(=O)C5CC5)C[C@H]3N4)cc2)cc1 (stereo not given in full)	-	-88!
C[C@@H]1CCCCO[C@H](CN(C)C(=O)C2CCCCC2)[C@H](C)CN([C@H](C)CO)C(=O)c2cc(NC(=O)Nc3cccc4ccccc34)ccc2O1	-	-90
C[C@@H]1CCCCO[C@H](CN(C)C(=O)Nc2ccc(F)cc2)[C@H](C)CN([C@@H](C)CO)C(=O)c2cc(NS(=O)(=O)c3cccs3)ccc2O1	-	-85
C[C@@H]1CN([C@H](C)CO)S(=O)(=O)c2ccc(C#Cc3ccc(F)cc3)cc2O[C@H]1CN(C)S(=O)(=O)c1ccc(F)cc1	-	-
C[C@H](NC(=O)C[C@H]1CC[C@H](NS(=O)(=O)c2cccc(F)c2)[C@H](CO)O1)c1ccccc1	-	-
C[C@H](CO)N1C[C@H](C)[C@@H](CN(C)Cc2cccnc2)Oc2cc(/C=C/c3ccccc3)ccc2S1(=O)=O	-	-89
COc1cccc(CN2C[C@@H]3N[C@H](C2)C3c2ccc(-c3ccccc3C)cc2)c1 (stereo not given in full)	-96	-
C[C@@H]1CN([C@@H](C)CO)C(=O)Cc2cc(NS(=O)(=O)c3ccc(Cl)cc3)ccc2O[C@@H]1CN(C)Cc1ccc(C(=O)Nc2ccccc2N)cc1	-	-82
COc1cc(CN2CC3(CCN(C(=O)Nc4c(C)noc4C)CC3)c3c([nH]c4cc(OC)ccc34)[C@@H]2CO)cc(OC)c1	-	-
COc1cccc(NC(=O)N2[C@@H](CO)[C@@H](c3ccccc3)[C@@H]2CNCC(C)C)c1	-	-81
C[C@@H]1CN([C@H](C)CO)C(=O)c2cc(NC(=O)c3ccncc3)ccc2O[C@@H](C)CCCCO[C@H]1CN(C)C(=O)Nc1cccc2ccccc12	-	-
C/C=C/c1ccc(C2[C@@H]3CN(Cc4cc(OC)cc(OC)c4)C[C@H]2N3)cc1 (stereo not given in full)	-	-
COc1cccc(C#Cc2cnc3c(c2)C(=O)N([C@H](C)CO)C[C@H](C)[C@H](CN(C)C(=O)C2CCC2)O3)c1	-	-
C[C@@H]1CCCCO[C@H](CN(C)Cc2ccc3c(c2)OCO3)[C@@H](C)CN([C@@H](C)CO)C(=O)c2cc(NC(=O)Nc3cccc4ccccc34)ccc2O1	.	-88
C[C@H](CO)N1C[C@H](C)[C@@H](CN(C)S(=O)(=O)c2ccccc2)Oc2c(NC(=O)c3nc4ccccc4s3)cccc2C1=O	-	-
SMILES	C diff HTS	Pf Dd2 inh
CN1c2ccc(C#Cc3cccc(F)c3)cc2[C@H]2[C@H](CCN2S(=O)(=O)c2ccccc2F)[C@@H]1CO	-	-
Cc1ccccc1-c1ccc([C@H]2[C@@H](CO)N3CCCCN(Cc4cccnc4)C[C@H]23)cc1	-	-
C[C@@H]1CN([C@@H](C)CO)C(=O)c2cc(C#CCc3ccccc3)cnc2O[C@@H]1CN(C)CC1CC1	-	-
OC[C@H]1[C@@H](c2ccccc2)[C@H](CNCC2CCC2)N1CC1CC1	-	-
C[C@H](CO)N1C[C@H](C)[C@H](CN(C)C(=O)Cc2ccccc2)OCCCC[C@H](C)Oc2ccc(NC(=O)Nc3ccc(F)cc3)cc2C1=O	-	-
C[C@H]1CN([C@@H](C)CO)C(=O)c2cc(NC(=O)NC3CCCCC3)ccc2O[C@@H]1CN(C)C(=O)Nc1ccc(F)cc1	-	-
